# Laboratory results reported in PubChem BioAssay (NCATS).
# Results filed as inconclusive are left out. A number with no mark means an inactive call. The source made the active and inactive calls. Calls follow the shape of the dose curve; as a rule, active = well fitted cell-killing curve with a large enough effect; inconclusive = small, poorly fitted or top-dose-only effect, or effect the other way; inactive = no such curve, though single readings can be large or run the other way.
# Key:
# [1] = Quantitative High-Throughput drug screen in 47 multiple myeloma cell lines against the NCATS MIPE library collection: OPM1_PLB cell viability assay (AID 1918989); also: nearly all actives have a fitted effect of over 40% in size; also: potency is read from the fitted curve at half-maximal effect
# Summary of the method: (§1)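 Viability after 48 h drug exposure was measured as ATP-dependent luminescence. Cells, 500 per well, sat at 37 °C under 5% CO2; DMSO wells set 100%, media-only wells 0%.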
# [2] = Quantitative High-Throughput drug screen in 47 multiple myeloma cell lines against the NCATS MIPE library collection: U266_ATCC cell viability assay (AID 1919864); also: nearly all actives have a fitted effect of over 35% in size; also: potency is read from the fitted curve at half-maximal effect
# Summary of the method: as §1
# [3] = Quantitative High-Throughput drug screen in 47 multiple myeloma cell lines against the NCATS MIPE library collection: XG6_PLB cell viability assay (AID 1919865); also: nearly all actives have a fitted effect of over 40% in size; also: potency is read from the fitted curve at half-maximal effect
# Summary of the method: as §1
# [4] = Quantitative High-Throughput drug screen in 47 multiple myeloma cell lines against the NCATS MIPE library collection: VP6_DJ cell viability assay (AID 1919867); also: nearly all actives have a fitted effect of over 40% in size; also: potency is read from the fitted curve at half-maximal effect
# Summary of the method: as §1
# [5] = Quantitative High-Throughput drug screen in 47 multiple myeloma cell lines against the NCATS MIPE library collection: PE2_PLB cell viability assay (AID 1919869); also: nearly all actives have a fitted effect of over 35% in size; also: potency is read from the fitted curve at half-maximal effect
# Summary of the method: as §1
# [6] = Quantitative High-Throughput drug screen in 47 multiple myeloma cell lines against the NCATS MIPE library collection: UTMC2_PLB cell viability assay (AID 1919868); details: CellTiter-Glo ATP luminescence, 48 h; viability (% of DMSO control): at 45.8 µM (top of the series); also: nearly all actives have a fitted effect of over 55% in size
# Summary of the method: as §1
# [7] = Quantitative High-Throughput drug screen in 47 multiple myeloma cell lines against the NCATS MIPE library collection: SKMM1_PLB cell viability assay (AID 1919863); details: SKMM1 myeloma viability, CellTiter-Glo ATP, 48 h; viability: stronger effect = lower value; also: nearly all actives have a fitted effect of over 35% in size; also: potency is read from the fitted curve at half-maximal effect
# Summary of the method: as §1
# [8] = Quantitative High-Throughput drug screen in 47 multiple myeloma cell lines against the NCATS MIPE library collection: XG1_PLB cell viability assay (AID 1919866); also: nearly all actives have a fitted effect of over 35% in size; also: potency is read from the fitted curve at half-maximal effect
# Summary of the method: as §1
compound,measurement,setting,value
CC(C)(F)C[C@H](N[C@@H](c1ccc(-c2ccc(S(C)(=O)=O)cc2)cc1)C(F)(F)F)C(=O)NC1(C#N)CC1,Potency,[1],5.9 µM (active)
same,Potency,[2],inactive
same,Potency,[3],inactive
same,Potency,[4],inactive
same,Potency,[5],6.62 µM (active)
CC[C@H]1OC(=O)[C@H](C)[C@@H](O[C@H]2C[C@@](C)(OC)[C@@H](O)[C@H](C)O2)[C@H](C)[C@@H](O[C@@H]2O[C@H](C)C[C@H](N(C)C)[C@H]2O)[C@](C)(O)C[C@H](C)C(=NOCOCCOC)[C@H](C)[C@@H](O)[C@]1(C)O,Potency,[1],inactive
same,Potency,[3],inactive
same,Potency,[5],inactive
CCCCC[C@H](O)C=C[C@H]1[C@H](O)CC(=O)[C@H]1CC=CCCCC(=O)O,Potency,[1],18.7 µM (active)
same,Potency,[2],18.7 µM (active)
same,Potency,[3],20.9 µM (active)
same,Potency,[6],inactive
same,Potency,[5],23.5 µM (active)
O=C(NCCCCN1CCOCC1)c1cc2ccccc2o1,Potency,[1],inactive
same,viability,[7],115%
same,Potency,[3],inactive
same,Potency,[8],inactive
CCN(CC)CCCCNc1nc2cc(Cl)c(Cl)cc2nc1-c1ccc(-c2cccs2)s1,Potency,[1],5.9 µM (active)
same,Potency,[2],23.5 µM (active)
same,Potency,[3],8.33 µM (active)
same,Potency,[4],8.33 µM (active)
same,Potency,[5],9.35 µM (active)
OC1CCC(Nc2ncc3nc(Nc4c(F)cc(F)cc4F)n([C@@H]4CCOC4)c3n2)CC1 (some centres not stated),Potency,[1],20.9 µM (active)
same,Potency,[7],18.7 µM (active)
same,Potency,[3],9.35 µM (active)
same,Potency,[8],13.2 µM (active)
same,Potency,[4],11.8 µM (active)
CC1CCN(c2cc(N3CCN(C)CC3)ccc2NC(=O)c2cc(C#N)c[nH]2)CC1,Potency,[1],inactive
same,Potency,[3],inactive
same,Potency,[5],inactive
NCC1CCC(C(=O)O)CC1 (configuration not stated),Potency,[1],inactive
same,Potency,[2],5.9 µM (active)
same,Potency,[3],inactive
same,Potency,[5],inactive
C[C@@H](O)[C@H]1C(=O)N2C(C(=O)OCOC(=O)C(C)(C)C)=C(SC3CN(C4=NCCS4)C3)[C@H](C)[C@H]12,Potency,[1],inactive
same,viability,[7],111%
same,Potency,[4],inactive
